PubChem BioAssay AID504832 (National Center for Advancing Translational Sciences (NCATS), 2011)
Where “and” joins values, the source holds several entries; their conditions need not be identical. Equal entries are not always repeated. The campaign covered roughly 310,000 compounds. About 18,000 (5.8%) were called active. Inconclusive results (about 22%) are left out. The call rests on the fitted dose curve; in most records, active means well fitted inhibition curve with a large enough effect; inconclusive means small, poorly fitted or top-dose-only effect, or another doubt; inactive means no such curve, though single readings can be large or run the other way. The entries come from a sample that favours actives as a whole. Where a call stands in place of a potency, no number is given. A structure can be active in one record and inactive in another.

Test: Primary qHTS for delayed death inhibitors of the malarial parasite plastid, 48 hour incubation
Details: P. falciparum luciferase growth in erythrocytes; series mostly up to 28.7 µM
Summary of the method: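 Growth was read as firefly luciferase luminescence after a 48 h, 37 C, 5% CO2 exposure of compounds to reporter-bearing P. falciparum cultures (0.1% parasitemia, 2% hematocrit final) in Albumax-supplemented RPMI 1640.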
Potency means the concentration at half of the fitted maximal effect.

| Compound | Potency | activity change, negative = inhibition |
| --- | --- | --- |
| CC(C)C[C@H](CO)Nc1nc(N(C)c2cccc(Cl)c2)c2ncn(C(C)C)c2n1 | 13.1 µM (active) |  |
| CN1C/C(=C/c2cccs2)C(=O)/C(=C\c2cccs2)C1 | inactive |  |
| Cc1ccc(NS(=O)(=O)c2ccc3c(c2)oc(=O)n3C)c(C)c1 | inactive |  |
| CSCc1nnc(NC(=O)c2ccc(S(=O)(=O)N3CCCCC3C)cc2)o1 (stereo not drawn) | inactive |  |
| O=C(Nc1c2c(nc3ccccc13)CCCC2)c1ccccc1Br | inactive |  |
| O=[N+]([O-])c1ccc(Oc2ccc(F)cc2Br)c2ccncc12 | 14.7 µM (active) |  |
| COc1ccc(C(=O)/C=C/c2ccc(OC3CSC3)cc2)cc1 | inactive |  |
| Cc1ccc(S(=O)(=O)NC(=O)c2cccc(C)c2)cc1 | inactive |  |
| CC(=O)N(CC(O)CO)c1c(I)c(C(=O)NCC(O)CO)c(I)c(C(=O)NCC(O)CO)c1I (stereo not drawn) | inactive and 15.1 µM (active) |  |
| COCCCn1c(SCc2cccc(OC)c2)nc2cc(OC)c(OC)cc2c1=N | 2.62 µM (active) |  |
| C=CCSc1nc2c(c(=O)[nH]c(=O)n2C)n1Cc1ccccc1 | inactive |  |
| c1ccc2cc3c(NCCN4CCOCC4)ccnc3cc2c1 | 0.147 µM (active) |  |
| C=CCn1c(CNS(=O)(=O)c2ccc(Br)cc2)nnc1SC | inactive |  |
| CC(C)CCN1CCN=C1N(C)C | inactive |  |
| CCCCn1c(N)c(N(Cc2ccccc2OC)C(=O)COc2cc(C)ccc2Cl)c(=O)[nH]c1=O | inactive |  |
| CC(=O)Nc1ccc(/C=C/C(=O)c2ccccc2)cc1 | inactive |  |
| c1ccc(NCc2cccc3ccccc23)nc1 | inactive |  |
| CCN(CC(=O)Nc1cc(Cl)ccc1C)C(=O)CN1C(=O)NC2(CCCC2)C1=O | inactive |  |
| COc1ccc(S(=O)(=O)N2CCC(C(=O)NCCC(=O)NCc3cccc(OC)c3)CC2)cc1 | inactive |  |
| CCc1ccc(Nc2n[n+](-c3ccccc3)c(-c3cccc(Cl)c3Cl)s2)cc1 | 4.15 µM (active) |  |
| C=CCC1(C#N)C(=S)NC(C)=C(C(=O)OCC)C1c1ccccc1 (stereo not drawn) | 1.47 µM (active) |  |
| CC1(c2ccc(Cl)cc2Cl)NC(=O)N(CC(=O)Nc2cccnc2Cl)C1=O (stereo not drawn) | inactive |  |

| Compound | Potency | activity change, negative = inhibition |
| --- | --- | --- |
| CCC1=NN2C(=N)/C(=C/c3cc(C)n(-c4ccccc4)c3C)C(=O)N=C2S1 | inactive |  |
| CCn1c(SCC(=O)NCC2CCCO2)nc2ccccc21 (stereo not drawn) | inactive |  |
| CCCn1nc(C(=O)Nc2ccc3nc(C)sc3c2)c2ccccc2c1=O | inactive |  |
| CCOC(=O)Cc1csc(NC(=O)CSc2ccc(Br)cc2)n1 | 10.4 µM (active) |  |
| CC(NC(=O)COc1cccnc1[N+](=O)[O-])c1ccc(Cl)cc1Cl (stereo not drawn) | inactive |  |
| Cc1nc2ccccc2c2oc(C(=O)NCC3CCCO3)cc12 (stereo not drawn) | inactive |  |
| CNC(=O)COC(=O)c1cc(-c2ccc(OC)cc2)nc2ccccc12 | inactive |  |
| Cc1c(NC(=O)C(C)Oc2cccc(Cl)c2)c(=O)n(-c2ccccc2)n1C (stereo not drawn) | inactive |  |
| O=[N+]([O-])c1ccc(N2CCN(CC(O)COc3ccccc3)CC2)cc1 (stereo not drawn) | inactive |  |
| COc1ccccc1C(=O)N1CC2(C)CC1CC(C)(C)C2 (stereo not drawn) | inactive |  |
| Cc1noc(C)c1COC(=O)c1cc2ccccc2cc1O | inactive |  |
| CCc1ccccc1NC(=S)Nc1cc(OC)c(NC(=O)C(C)C)cc1OC | inactive |  |
| Cc1c2cn[nH]c(=O)c2c(C)n1Cc1ccc(F)cc1 | 11.7 µM (active) |  |
| CC1CCCCN1CC(=O)NCc1ccc2c(c1)OCO2 (stereo not drawn) | inactive |  |
| Cc1c(NC(=O)CSCc2ccccc2)cccc1C(=O)O | inactive |  |
| COc1ccc2c(c1)C(SCC(=O)NCc1ccccc1)CC(C)(C)O2 (stereo not drawn) | inactive |  |
| Cc1ccc(Cn2c(C)c3cnn(CC(=O)NCc4ccccn4)c(=O)c3c2C)cc1 | inactive |  |
| COc1ccc(S(=O)(=O)N2CCOCC2)cc1C(=O)NC1CCCCC1 | inactive |  |
| Cc1cn([C@H]2CC(F)[C@@H](CO)O2)c(=O)[nH]c1=O (stereo partly drawn) | inactive |  |
| COc1ccccc1NC(=O)COC(=O)COc1ccccc1F | inactive |  |
| CNC(=O)c1ccsc1NC(=O)c1ccc(S(=O)(=O)N2CCOCC2)cc1 | inactive |  |
| Nc1nc(-c2ccccc2)cc(-c2ccccc2)n1 | inactive |  |

| Compound | Potency | activity change, negative = inhibition |
| --- | --- | --- |
| Cc1ccc2nc(NC(=O)C3CSC4(C)CCC(=O)N34)sc2c1 (stereo not drawn) | inactive |  |
| O=C(NC(=S)Nc1ccccc1N1CCCCC1)c1ccc(F)cc1 | 8.28 µM (active) |  |
| COc1ccc(S(=O)(=O)N2CCN(C(=S)NCC3CCCO3)CC2)cc1OC (stereo not drawn) | 1.85 µM (active) |  |
| COc1ccc2ccn(C)c2c1 | inactive |  |
| COC(=O)c1ccccc1Sc1c(/C=N/OCc2ccc(Cl)cc2)c(C(F)(F)F)nn1C | 1.85 µM (active) |  |
| COCCNC(=O)C(c1ccc(C)cc1)N(C(=O)CCC(=O)Nc1ccccn1)c1cccc(C)c1 (stereo not drawn) | inactive |  |
| COc1ccc(CCNC(=O)Cc2ccc(C)cc2)cc1OC | inactive |  |
| CC(C)(C)NC(=O)C(c1ccncc1)N(C(=O)CNC(=O)c1ccco1)c1ccc2c(c1)OCO2 (stereo not drawn) | inactive |  |
| C=CCNc1scc(-c2ccccc2)[n+]1CC=C | 4.15 µM (active) |  |
| CCCCOc1ccc(-c2ncc(C(=O)OCC)c(N)n2)cc1 | inactive |  |
| Cc1cccc(NS(=O)(=O)c2ccc([N+](=O)[O-])cc2)n1 | inactive |  |
| S=C(NCCc1ccccc1)N1CCCCC1 | inactive |  |
| Cc1ccc(Cn2c(SCC(=O)N/N=C/c3ccccc3OCC(=O)O)nc3ccccc32)cc1 | inactive |  |
| O=C(CN1CCOCC1)Nc1c(Cl)cc(Cl)cc1Cl | inactive |  |
| O=C(Nc1ccccn1)C1CCN(S(=O)(=O)c2ccccc2)CC1 | inactive |  |
| COCCNC(=O)c1ccc(S(=O)(=O)c2ccc(Cl)cc2)c(NC(C)=O)c1 |  | 0.449% [at 0.00184 µM] (inactive) |
| CN1CCN(c2ccc(NC(=O)c3ccc4c(c3)[nH]c(=O)n4Cc3ccc(F)cc3)cc2)CC1 | 11.7 µM (active) |  |
| O=C(NCc1cccc(Cl)c1)C1CCN(c2nnc(N3CCCC3=O)s2)CC1 | inactive |  |
| Cc1ccc(-c2csc3nnc(SCC(=O)NCc4ccco4)n23)cc1 | 9.28 µM (active) |  |
| O=C(COCc1cc(-c2ccc3c(c2)OCO3)on1)N1CCN(c2cccc(Cl)c2)CC1 | inactive |  |
| CCOC(=O)c1c(NC(=O)CCC(=O)NCc2ccco2)sc2c1CCCC2 | inactive |  |
| CN(C)CCNc1ccc(-c2n[nH]c(=O)c3ccccc23)cc1[N+](=O)[O-] | inactive |  |

| Compound | Potency | activity change, negative = inhibition |
| --- | --- | --- |
| CCCc1cc(C(=O)Nc2ccc(Cl)cn2)cs1 | inactive |  |
| CC1(C)C(C=C(Cl)Cl)C1C(=O)NC(O)C(=O)c1ccccc1 (stereo not drawn) | inactive |  |
| CC1CCCCC1NC(=O)CCS(=O)(=O)c1ccc2c(c1)NC(=O)CO2 (stereo not drawn) | inactive |  |
| COCCN1C(=O)N[C@@H](c2ccccc2)C(C(=O)OC)=C1C | inactive |  |
| Cn1cccc1C(=O)NNC(=O)COc1ccc(Br)cc1 | inactive |  |
| O=C(NC(=S)NC1CCCCC1)c1ccc(Cl)cc1 | inactive |  |
| Cc1ccc(NS(=O)(=O)c2cc3c(cc2C)NC(=O)CO3)cc1 | inactive |  |
| CCOc1ccc(NS(=O)(=O)c2ccc(C(=O)NCC(c3ccccc3OC)N3CCCC3)cc2)cc1 (stereo not drawn) | 10.4 µM (active) |  |
| O=C(C[n+]1cc(-c2ccc(Cl)c(Cl)c2)n2c1CCC2)c1cccs1 | 2.08 µM (active) |  |
| CCN(CC(=O)Nc1c(F)cccc1F)C(=O)c1ccc(-c2ccccc2)cc1 | inactive |  |
| CC(C)C(=O)Nc1oc(-c2ccccc2)cc1C#N | 1.85 µM (active) |  |
| CCCCC(=O)Nc1ccc(C(=O)Nc2cc(C(F)(F)F)ccc2Cl)cc1 | inactive |  |
| c1ccc2c(CSCc3nc4ccccc4[nH]3)cccc2c1 | inactive |  |
| COc1ccc(S(=O)(=O)Nc2cc(C)on2)cc1NC(C)=O | inactive |  |
| O=C(Cn1c(-c2ccccn2)nc2ccccc21)NCCN1CCOCC1 | inactive |  |
| COC(=O)c1ccc(CSc2nc3ccccc3c(=O)n2-c2cccc(OC)c2)o1 | 13.1 µM (active) |  |
| CC(C(=O)NC1CCCCC1)N1C(=O)c2cccc3cccc1c23 (stereo not drawn) | inactive |  |
| CSc1ccccc1-c1nnc(-c2ccc(Cl)cc2)o1 | inactive |  |
| CC(C)Oc1ccc(C(CC(=O)N2CCOCC2)C(C)C)cc1 (stereo not drawn) | inactive |  |
| O=C(NCCS(=O)(=O)NCc1ccc(F)cc1)c1ccccc1 | inactive |  |
| COc1ccccc1CN(C)C(=O)c1cc2ccccc2o1 | inactive |  |
| COc1ccc(C2=NN(C(=O)CSc3nnnn3C)C(c3ccco3)C2)cc1 (stereo not drawn) | inactive |  |

| Compound | Potency | activity change, negative = inhibition |
| --- | --- | --- |
| CC(C)=CCN1CCN(CCCc2ccccc2)CC1CCO (stereo not drawn) | inactive |  |
| CCOC(=O)CNc1nc(Cl)nc(Nc2ccc(OC)cc2OC)n1 | inactive |  |
| CC(=O)c1ccc2c(c1)c1ccccc1n2CC(C)C | inactive |  |
| O=C(CSc1n[nH]c(=O)n1-c1ccccc1)Nc1ccccc1C(F)(F)F | inactive |  |
| COc1ccc(C)cc1NC(=O)CSc1nnc(CC(=O)Nc2ccccc2F)n1C | inactive |  |
| O=C(CN1CCCCCC1)Nc1ccc(S(=O)(=O)N2CCCCC2)cc1 | inactive |  |
| Cc1ccc(NC(=O)CN(C)C(=O)COC(=O)C(C)(C)Oc2ccc(Cl)cc2)cc1 | inactive |  |
| COc1cc(NC(=O)c2ccc(-c3csc(C)n3)cc2)c(OC)cc1Cl | inactive |  |
| O=S(=O)(c1ccc(-c2ccno2)s1)N1CCCCC1 | inactive |  |
| COC(=O)C1=C(C)N(C)C(C)=C(C(=O)OC)C1c1cccc(Br)c1 | 8.28 µM (active) |  |
| Cc1ccc(S(=O)(=O)N(C)CC(=O)OCC(=O)Nc2ccccc2)cc1 | inactive |  |
| Cc1cnc(C)c(N2CCN(C(=O)C3CCC(=O)N(CCc4cccc(F)c4)C3)CC2)n1 (stereo not drawn) | inactive |  |
| Cc1ccc(C23CC4CC(CC(C(=O)NCC(=O)O)(C4)C2)C3)cc1 | inactive |  |
| Cc1ncoc1C(=O)NCCC(c1ccccc1)c1ccccc1 | inactive |  |
| O=C(NC1CCCC1)C1CC(=O)N(c2ccc(F)cc2)C1 (stereo not drawn) | inactive |  |
| O=C(Nc1ccc(S(=O)(=O)N2CCCCC2)cc1)C1CCN(C(=O)c2ccc(F)cc2)CC1 | 9.28 µM (active) |  |
| Cc1ccc2nc(N(CCN(C)C)C(=O)C3=COCCO3)sc2c1 | inactive |  |
| CC(C)Nc1ncnc2c1nnn2Cc1ccccc1 | inactive |  |
| CS(=O)(=O)c1sc2nc(-c3ccccc3)cc(-c3ccccc3)c2c1N | 4.65 µM (active) |  |
| COc1ccc(-c2cn[nH]c2-c2ccc(OC)cc2)cc1 | inactive |  |
